Source: PubChem BioAssay
Activity calls are given as the source filed them. Unless noted, no rule for the calls is given here.

Assays:
[1] = resazurin metabolic signal in HepG2 cells – cell-based, resazurin fluorescence, 24 h, PK04 Diversity Set, profiling panel (AID 1172); settings: HepG2 viability, higher = more signal
[2] = budding yeast growth changes without added modifier – OD600, strain BY4716, 24 h, basal condition, primary screen (AID 1173); settings: S. cerevisiae BY4716 growth, OD600, 24 h; higher = more signal, called active from +8 up or from −8 down
[3] = viability profiling in MM1S myeloma cells – cell-based, resazurin fluorescence, basal, 24 h, PK04 Diversity Set, profiling panel (AID 1174); settings: higher = more signal, called active from +8 up or from −8 down;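 also: MM1S multiple myeloma cell line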
[4] = target: Dihydroorotate dehydrogenase (quinone), mitochondrial (Plasmodium falciparum (isolate 3D7)) (UniProt Q08210); assay: inhibition of P. falciparum DHODH – biochemical, C-terminal His tag, absorbance 600 nm, primary screen (AID 1175); settings: PfDHODH enzyme, DCIP absorbance 600 nm; higher = more signal, called active from +8 up or from −8 down;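 also: recombinant parasite enzyme with a five histidine tag at its C terminus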
Chain of Dihydroorotate dehydrogenase (quinone), mitochondrial (Plasmodium falciparum (isolate 3D7)) (Q08210 whole entry, looked up): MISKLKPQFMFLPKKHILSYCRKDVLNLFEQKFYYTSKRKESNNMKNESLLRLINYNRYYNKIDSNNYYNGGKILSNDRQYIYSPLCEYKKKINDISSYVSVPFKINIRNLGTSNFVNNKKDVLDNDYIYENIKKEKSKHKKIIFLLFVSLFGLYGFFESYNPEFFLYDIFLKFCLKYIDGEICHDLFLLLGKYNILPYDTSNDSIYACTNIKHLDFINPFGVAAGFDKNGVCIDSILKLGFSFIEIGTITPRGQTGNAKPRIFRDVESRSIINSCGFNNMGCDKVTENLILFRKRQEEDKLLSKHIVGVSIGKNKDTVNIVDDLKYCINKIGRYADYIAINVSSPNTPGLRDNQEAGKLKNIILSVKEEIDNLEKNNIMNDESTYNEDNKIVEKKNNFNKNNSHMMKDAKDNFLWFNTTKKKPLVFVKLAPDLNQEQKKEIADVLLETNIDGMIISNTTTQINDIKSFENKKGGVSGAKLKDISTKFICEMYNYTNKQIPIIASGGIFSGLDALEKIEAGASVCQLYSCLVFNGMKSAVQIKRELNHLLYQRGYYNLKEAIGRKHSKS

[5] = inhibition of PAO1 biofilm formation – strain PAO1, LB-PBS medium, absorbance 600 nm, primary screen (AID 1176); settings: P. aeruginosa PAO1 growth/biofilm, A600, 12 h; higher = more signal
[6] = growth modulation of vineyard yeast isolate – strain RM11-1a, OD600, basal, 24 h, primary screen (AID 1177);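 also: cultures grown under basal conditions with no added stressor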; settings: S. cerevisiae RM11-1a growth, OD600, 24 h; higher = more signal, called active from +8 up or from −8 down
[7] = growth of efflux-deficient E. coli DRC39 – strain DRC39, OD650, 24 h, E. coli filamentation inducers, primary screen (AID 1178);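 also: growth measured as culture turbidity by optical density at 650 nm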; settings: E. coli DRC39 acrAB, higher = more signal, called active from +8 up or from −8 down
[8] = growth of efflux-deficient E. coli DRC39 – strain DRC39, OD650, 48 h, E. coli filamentation inducers, primary screen (AID 1179);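 also: screen aims at cell division blockers that make cells filament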; settings: E. coli DRC39 delta-acrAB growth, higher = more signal, called active from +8 up or from −8 down
[9] = viability profiling in RPMI8226 myeloma cells – cell-based, resazurin fluorescence, basal, 24 h, PK04 Diversity Set, profiling panel (AID 1180); settings: higher = more signal;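 also: RPMI8826 multiple myeloma cell line at 5000 cells per well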
[10] = target: E3 ubiquitin-protein ligase XIAP (Homo sapiens) (UniProt P98170); assay: small molecules binding XIAP protein – biophysical, small-molecule microarray, fluorescence 635 nm, primary screen (AID 1181); settings: higher = more signal;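 also: score merges 667 nm emission and signal to noise over triplicate slides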
Chain of E3 ubiquitin-protein ligase XIAP (Homo sapiens) (P98170 whole entry, looked up, the tested form may be a part): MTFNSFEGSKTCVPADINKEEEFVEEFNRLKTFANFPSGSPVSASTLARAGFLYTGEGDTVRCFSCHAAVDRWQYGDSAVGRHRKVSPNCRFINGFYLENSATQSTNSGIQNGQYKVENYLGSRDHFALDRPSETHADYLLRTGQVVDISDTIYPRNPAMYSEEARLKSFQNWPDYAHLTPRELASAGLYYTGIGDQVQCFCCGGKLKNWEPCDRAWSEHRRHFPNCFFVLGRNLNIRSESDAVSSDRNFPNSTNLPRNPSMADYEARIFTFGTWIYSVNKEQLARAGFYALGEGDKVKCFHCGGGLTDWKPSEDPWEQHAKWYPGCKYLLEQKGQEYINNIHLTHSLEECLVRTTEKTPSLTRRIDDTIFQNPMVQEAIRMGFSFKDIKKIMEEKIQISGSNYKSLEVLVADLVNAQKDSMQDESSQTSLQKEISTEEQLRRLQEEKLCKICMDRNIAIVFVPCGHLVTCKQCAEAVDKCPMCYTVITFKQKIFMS

[11] = system: XIP peptide (Xip251-270) binding; assay: XIP fragment 251-270 binding compounds – biochemical, small-molecule microarray, fluorescence 635/667 nm, 0.1 µg/mL protein, primary screen (AID 1182); settings: fluorescent protein binding, 635 nm, higher = more signal, called active from +8 up or from −8 down
XIP peptide (Xip251-270) = assay: compounds binding XIP fragment 251-270 – biochemical, small-molecule microarray, fluorescence 635/667 nm, 0.5 µg/mL protein, primary screen (AID 1183); settings: fluorescence 635 nm, higher = more signal
[12] = blood-stage malaria parasite viability loss – strain 3D7, DAPI fluorescence, 100 nL, primary screen (AID 1184);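 also: parasites grown inside human red blood cells in medium with human serum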; settings: P. falciparum 3D7 growth, 3 d, higher = more signal
[13] = target: Homeobox protein Hox-A13 (Mus musculus) (UniProt Q62424); assay: disruptors of Hoxa13 oligonucleotide interaction – biochemical, fluorescence polarization, labeled oligonucleotide, primary screen (AID 1185); settings: Hoxa13:DNA binding, 15 min, higher = more signal, called active from +8 up or from −8 down
Chain of Homeobox protein Hox-A13 (Mus musculus) (Q62424 whole entry, looked up): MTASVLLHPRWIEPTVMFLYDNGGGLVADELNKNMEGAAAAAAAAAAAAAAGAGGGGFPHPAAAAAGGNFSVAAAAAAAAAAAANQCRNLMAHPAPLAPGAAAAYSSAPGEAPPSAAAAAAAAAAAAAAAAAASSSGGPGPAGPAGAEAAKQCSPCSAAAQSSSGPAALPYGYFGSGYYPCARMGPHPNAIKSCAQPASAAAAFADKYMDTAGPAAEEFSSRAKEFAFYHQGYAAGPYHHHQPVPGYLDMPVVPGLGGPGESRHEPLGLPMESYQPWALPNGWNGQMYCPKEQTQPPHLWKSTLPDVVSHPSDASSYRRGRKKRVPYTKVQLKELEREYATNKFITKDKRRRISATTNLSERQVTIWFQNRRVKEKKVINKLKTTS

[14] = blockers of DNA damage checkpoint Chk1 activation – imaging, HeLa, hydroxyurea, phospho-Chk1 antibody, percent positive cells, primary screen (AID 1186); settings: hydroxyurea-induced phospho-Chk1 immunofluorescence imaging, higher = more signal
[15] = blockers of DNA damage checkpoint Chk1 activation – imaging, HeLa, hydroxyurea, phospho-Chk1 nuclear intensity, primary screen (AID 1187); settings: hydroxyurea-induced phospho-Chk1 immunofluorescence imaging, higher = more signal

SMILES | z-score [1] | z-score [2] | z-score [3] | composite z-score [4] | z-score [5] | z-score [6] | z-score [7] | z-score [8] | z-score [9] | composite z-score [10] | composite z-score [11] | composite z-score (XIP peptide (Xip251-270)) | z-score [12] | z-score [13] | z-score [14] | z-score [15]
Cc1ccc(-c2cccc(=O)o2)cc1 | -0.789 | -2.2 (inactive) | 0.123 (inactive) | -0.919 (inactive) | -0.128 (inactive) | -0.333 (inactive) | -0.418 (inactive) | -0.292 (inactive) | -0.442 | -0.0143 | -0.0449 (inactive) | -0.776 | 0.842 | -1.28 (inactive) | 0.45 (inactive) | -0.203 (inactive)
COCCOC(=O)N1C(=O)[C@@]2(c3cc(C#CCC(C(=O)OC)C(=O)OC)ccc31)[C@H](C(=O)N1CCCCCCC1)[C@H]1C(=O)O[C@H](c3ccccc3)[C@H](c3ccccc3)N1[C@@H]2c1ccc(O)cc1 | -0.124 | -0.0861 (inactive) | 1.09 (inactive) | 1.49 (inactive) | 0.1 (inactive) | 0.451 (inactive) | -0.543 (inactive) | -0.86 (inactive) | 0.646 | 0.312 | 0.825 (inactive) | 0.729 | -2.22 | -0.454 (inactive) | -0.15 (inactive) | -0.367 (inactive)
CC(=O)NCCCC[C@@H]1NC(=O)[C@H]2C[C@@H](C(=O)NCCCCCN)[C@@H](c3cccc(OCCO)c3)N2C1=O | 0.382 | -1.74 (inactive) | 1.18 (inactive) | -0.613 (inactive) | 0.0904 (inactive) | -1.1 (inactive) | 1.03 (inactive) | 1.24 (inactive) | 1.5 | -0.02 | 0.149 (inactive) | 0.654 | 0.184 | -2.28 (inactive) | -1.11 (inactive) | -0.661 (inactive)
C=CCC(OC(C)=O)[C@@H]1[C@@H](N(Cc2cccc3ccccc23)C(=O)Cc2ccc(F)cc2)c2cc(OCCCO)ccc2N1C(=O)Cc1ccc(OC)cc1 (some centres undefined) | 0.303 | -1.61 (inactive) | 0.738 (inactive) | -0.83 (inactive) | -0.206 (inactive) | -1.16 (inactive) | 0.248 (inactive) | 0.927 (inactive) | 1.01 | -0.01 | -0.51 (inactive) | -0.189 | -1.64 | -0.902 (inactive) | -0.0456 (inactive) | -0.301 (inactive)
COC(=O)[C@@]1(Cc2ccccc2)[C@H]2c3cc(C(=O)N4CCCC4)n(Cc4ccccc4)c3C[C@H]2CN1C(=O)c1ccccc1 | -2.54 | 0.717 (inactive) | -1.12 (inactive) | -0.237 (inactive) | 0.895 (inactive) | 0.235 (inactive) | -0.78 (inactive) | -0.591 (inactive) | -3.29 | 0.421 | 3.1 (inactive) | -0.179 | -1.12 | -4.13 (inactive) | 0.234 (inactive) | 0.167 (inactive)
CCC[C@@H]1C[C@@]1(CCC)[C@@H](NC(=O)c1ccco1)c1ccc(Cl)cc1 | 1.6 | 0.614 (inactive) | 0.254 (inactive) | -0.152 (inactive) | 0.439 (inactive) | 0.288 (inactive) | -0.195 (inactive) | 0.105 (inactive) | -1.67 | -0.683 | 0.0025 (inactive) | -0.835 | -1.21 | -0.61 (inactive) | 0.348 (inactive) | 0.241 (inactive)
[N-]=[N+]=NCc1ccccc1[C@H]1OC(c2ccc(OCCCO)cc2)=N[C@@]1(Cc1ccccc1)C(N)=O | 1.16 | -3.32 (inactive) | -0.0284 (inactive) | -0.174 (inactive) | -0.195 (inactive) | 1.01 (inactive) | 0.961 (inactive) | 0.195 (inactive) | -0.373 | -0.124 | 1.78 (inactive) | 0.852 | -0.676 | -3.61 (inactive) | -0.441 (inactive) | -0.189 (inactive)
NC(=O)NCC#Cc1ccc2c(c1)[C@]1(C(=O)N2)[C@H](c2ccc(OCCO)cc2)N2[C@H](c3ccccc3)[C@H](c3ccccc3)OC(=O)[C@H]2[C@@H]1C(=O)N1CCCCCCC1 | 0.314 | 1.64 (inactive) | -0.476 (inactive) | 0.769 (inactive) | 2.03 (inactive) | 2.58 (inactive) | -0.172 (inactive) | -1.96 (inactive) | -0.507 | 0.531 | 2.2 (inactive) | 0.501 | -0.765 | -9.12 (active) | -0.0375 (inactive) | -0.265 (inactive)
C=CCN1C(=O)[C@@]2(O[C@@H](CCn3cc([C@H](O)c4ccccc4)nn3)[C@H]([Si](C)(C)c3ccc(OC)cc3)[C@H]2C)c2cc(NC(=O)c3ccc(OC)cc3)ccc21 | -1.55 | 0.336 (inactive) | -2.19 (inactive) | 0.874 (inactive) | 0.389 (inactive) | 2.42 (inactive) | 0.628 (inactive) | 0.146 (inactive) | -2.35 | 0.176 | 0.593 (inactive) | 0.189 | -2.7 | -4.41 (inactive) | 0.24 (inactive) | -0.338 (inactive)
COCCCNC(=O)[C@@]1(C)c2ccccc2C(=O)N(c2ccc(C)cn2)[C@H]1c1ccc(CO)cc1 | 0.361 | -0.156 (inactive) | -0.321 (inactive) | 0.0772 (inactive) | 0.112 (inactive) | -0.795 (inactive) | -0.0985 (inactive) | -0.087 (inactive) | 0.157 | 0.286 | -0.625 (inactive) | 0.892 | 0.563 | -1.9 (inactive) | 0.228 (inactive) | 0.554 (inactive)
COc1ccc(C#Cc2ccc3c(c2)[C@]2(C(=O)N3)[C@H](C(=O)O)[C@H]3C(=O)O[C@H](c4ccccc4)[C@H](c4ccccc4)N3[C@@H]2c2ccc(OCCO)cc2)cc1 | -0.182 | 0.773 (inactive) | 0.586 (inactive) | -15.6 (active) | 3.6 (inactive) | 2.51 (inactive) | 0.851 (inactive) | 0.377 (inactive) | 0.431 | 0.0811 | 2.6 (inactive) | 0.701 | -1.78 | -5.22 (inactive) | 0.573 (inactive) | 0.862 (inactive)
C=CCNC(=O)[C@H]1[C@@H]2C(=O)O[C@@H](c3ccccc3)[C@@H](c3ccccc3)N2[C@@H](c2ccc(OCCO)cc2)[C@]12C(=O)N(C(=O)OCCOC)c1ccc(C#CC3=CCCCC3)cc12 | 0.293 | 0.567 (inactive) | -0.344 (inactive) | -0.91 (inactive) | 2.06 (inactive) | 1.45 (inactive) | -0.178 (inactive) | 0.215 (inactive) | 0.136 | -0.0727 | 0.377 (inactive) | 0.799 | -2.22 | 2.62 (inactive) | -0.142 (inactive) | -0.108 (inactive)
CN(C)CCCCCCNC(=O)[C@@H]1C[C@@H]2C(=O)NCC(=O)N2[C@@H]1c1ccc(O)cc1 | -1.01 | -1.06 (inactive) | -1.26 (inactive) | -0.493 (inactive) | -0.13 (inactive) | -0.832 (inactive) | -0.208 (inactive) | -0.823 (inactive) | -1.35 | 0.249 | 1.82 (inactive) | 0.935 | -0.107 | -1.63 (inactive) | -0.425 (inactive) | -0.297 (inactive)
C=CC[C@@]1(C(=O)NCCN2CCOCC2)N=C(c2ccc(OCCCO)cc2)O[C@@H]1c1ccccc1 | 0.255 | -0.0792 (inactive) | 0.275 (inactive) | 1.61 (inactive) | 1.13 (inactive) | 1.45 (inactive) | 0.297 (inactive) | -0.483 (inactive) | 0.482 | -0.237 | 0.202 (inactive) | 0.638 | -0.825 | -6.6 (inactive) | 0.426 (inactive) | 0.0737 (inactive)
